Experimental data reported in PubChem BioAssay AID686999 (Broad Institute, 2013).
Potency and affinity values are given separately. Inconclusive results are not listed. Where a call stands in place of a potency, no number is given. The source made the active and inactive calls.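 Rule for the calls: active = active in every separate test run, each with half-maximal potency at or under twice its top valid dose; inconclusive = the separate test runs give conflicting calls; inactive = inactive in every test run, including signal rising instead.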

Assay: Cryptococcus growth inhibition by alamar blue – cell lysis, cherry-picks, replicate tests, mechanism study for C. neoformans antifungal project, dose response (AID 686999)

Row | Structure (SMILES) | outcome
1 | COC(=O)C1=C(C)N(Cc2ccc(F)cc2)C(=S)NC1c1ccccc1 (stereo unspecified) | inactive
2 | O=C(NC(=S)Nc1ccccc1N1CCCC1)c1ccccc1[N+](=O)[O-] | inactive
3 | O=C(NCCN1CCCCC1)[C@H]1N[C@H]2c3ccc(-c4ccncc4)c(=O)n3C[C@H]2[C@@H]1CO | inactive
4 | Fc1ccccc1NC(=S)NN(Cc1ccccc1)c1ccccc1 | inactive
5 | S=C(NCc1ccccc1)NCC1COc2ccccc2O1 (stereo unspecified) | inactive
6 | COc1ccccc1NC(=S)NCc1ccccc1Cl | inactive
7 | O=C(NC(=S)Nc1cc(Cl)ccc1N1CCOCC1)c1ccccc1[N+](=O)[O-] | inactive
8 | CCCCN1C(=S)NC[C@@H]1Cc1ccccc1 | inactive
9 | COC(=O)C1=C(C)N(Cc2ccc(Cl)cc2)C(=S)NC1c1cccc(Cl)c1 (stereo unspecified) | inactive
10 | S=C(NCCCc1ccccc1)Nc1ccccc1 | inactive
11 | Cc1cc(Cl)ccc1NC(=S)NCc1ccc(F)cc1 | inactive
12 | COC(=O)C1=C(C)N(CC(C)C)C(=S)NC1c1cccc(F)c1 (stereo unspecified) | inactive
13 | COC(=O)C1=C(C)N(Cc2ccc(F)cc2)C(=S)NC1c1cccc(Cl)c1 (stereo unspecified) | inactive
14 | COc1cccc(NC(=S)N2CCC(Cc3ccccc3)CC2)c1 | inactive
15 | COC(=O)C1=C(C)N(CC(C)C)C(=S)NC1c1ccc(F)cc1 (stereo unspecified) | inactive
16 | COc1ccc(CNC(=S)NCc2ccc(OC(C)C)cc2)cc1 | inactive
17 | Cc1ccc(C)c(NC(=O)C2(C)CCCN2C(=O)C(C)C)c1 (stereo unspecified) | inactive
18 | CCc1nc(N2CCCCC2C)c2oc3ccccc3c2n1 (stereo unspecified) | inactive
19 | O=C(NC(=S)NCC1COc2ccccc2O1)c1ccc(Cl)cc1 (stereo unspecified) | inactive
20 | COc1cccc(NC(=S)NC(=O)Cc2ccc(Cl)cc2)c1 | inactive
21 | O=C(Cc1ccccc1)N[C@H]1C=C[C@@H](CC(=O)N2CCOCC2)O[C@@H]1CO | inactive
